A selection: hits, their analogues and other compounds. The true share with any hit is near 3.6%.
Pf apPOL inh: Pf-apPOL DNA polymerase inhibition; inhibition, % at 10 µM; AID 1794808; 210,000 tested, 0.25% active; Recombinant Pf-apPOL, molecular beacon fluorescence, 1.5 h
mHTT CaM bind: inhibitors of human mutant huntingtin-calmodulin interaction. AlphaScreen His-mHTT/GST-CaM binding, luminescence. inhibition, % at 15 µM. P42858. 190,000 tested, 3.6% active
A number is an active result; - = inactive; . = no result shown; ! = not confirmed by another sample. Cut-off read from the data, not from the text of the source: active = inhibition above about 50%; inactive = the rest.

SMILES | Pf apPOL inh | mHTT CaM bind
Oc1ccc(Nc2ncnc3ccc(Br)cc23)cc1 | - | -
CC(C)(C)n1nc2c(c1-n1cccc1)CN(C(=O)c1cc(-c3ccco3)[nH]n1)C2 | 81.5 | 99.0
O=C(O)c1ccc(NC(CSCc2ccccc2Cl)C(=O)O)c([N+](=O)[O-])c1 (centres undefined) | - | -
COc1cccc(C2C3=C(Nc4ncnn42)c2ccccc2OC3c2ccc(OC)c(OC)c2)c1 (centres undefined) | - | -
CCc1ccc(S(=O)(=O)N=C2C=CC(=O)C=C2)cc1 | - | -
Cc1cccc(NC(=O)COc2c(C)cc(Cl)cc2Cl)n1 | 58 | -
COc1ccc(C=C2SC(=S)N(CCc3ccc(O)cc3)C2=O)c(OC)c1 | - | 77
CCc1ccc(CNC(=O)CC2CCN(C(=O)c3[nH]c(C)c(C)c3C)CC2)cc1 | - | -
Cc1ccc(Cn2cc(CCC(=O)NC3CC3)c3ccccc32)cc1 | - | -
CC(C)n1cc2cc(C(=O)N(C)C)sc2c1 | - | -
CS(=O)(=O)Nc1ccc(Cl)c2cccnc12 | - | 86.0
COC(=O)c1ccc(C(=O)Nc2nnc(Cc3ccc4c(c3)OCO4)o2)cc1 | - | 57
O=C1/C(=C/C2CCCO2)CC/C1=C\C1CCCO1 (centres undefined) | . | 68
O=c1oc2c(-c3ccc(Br)cc3)cc(O)cc2s1 | - | -
O=C1C2N=NN(c3ccc(F)cc3)C2C(=O)N1c1cccc(F)c1 (centres undefined) | - | -
O=C1NC(=Nc2ccccc2)S/C1=C/c1cc(I)ccc1O | - | 52
CC(C)CC1C(=O)N(Cc2cn(Cc3ccco3)nn2)CCS(=O)(=O)N1Cc1ccc(-c2ccc(Cl)cc2)cc1 (centres undefined) | - | -
O=C(Nc1ccc(Br)c2cccnc12)c1ccccc1Cl | - | -
Cc1ccc2n1CCN(C(=O)NCCc1ccccc1)C2C(C)C (centres undefined) | - | 53.7
O=C(NC1CCCC1)c1cccnc1N1CCNC(c2ccccc2)C1 (centres undefined) | - | -
COc1ccc(C(=O)Nc2nc(CC(=O)Nc3ccc4c(c3)OCCO4)cs2)cc1 | - | -
O=C(CC1CCN(C(=O)c2ccccc2Cl)CC1)NCc1ccccc1 | - | -
COc1ccc(Br)cc1/C=C1/SC(=Nc2ccccc2)NC1=O | - | -
Cc1cccc(CN2C(=O)CCc3c(C)nc(C)nc32)c1 | 51 | -
Cc1cccc(CNC(=O)c2nn(C)c3c2CN(C(=O)CSc2ccccc2)CC3)c1 | - | 66.1
SMILES | Pf apPOL inh | mHTT CaM bind
COc1ccc(NC(=O)CN(c2ccc(C)cc2C)S(C)(=O)=O)cc1OC | - | -
Cc1cc(=O)oc2cc(Oc3c([N+](=O)[O-])cc(C(F)(F)F)cc3[N+](=O)[O-])ccc12 | - | -
CCC(=O)Nc1c(-c2cccc(OC)c2)n[nH]c1CC | 70 | 91
OC(C#CC(O)(c1ccccc1)c1ccccc1)c1ccccc1F (centres undefined) | 88 | -
COc1cc(/C=C/c2ccc3cccc(O)c3n2)c(Cl)cc1O | - | 63
CC(C)C(=O)N1CCCC(c2ccnc(Nc3ccccc3)n2)C1 (centres undefined) | - | -
CS(=O)(=O)N1CCN(c2ccc([N+](=O)[O-])c(NCc3ccc(Cl)cc3)c2)CC1 | - | 56
CCn1cc2c3c(cccc31)CN(C(=O)Nc1cccc(C)c1C)CC2 | - | -
CCOCC(=O)N1CCc2cn(CC)c3cccc(c23)C1 | - | -
Cc1cc(C)nc(Nc2ncc(O)n2-c2ccc(Cl)cc2)n1 | 52 | -
O=C(NC1CCCC1)N1CCC2(CC1)Nc1cc(F)ccc1-n1cccc12 | - | -
Nc1nc(CSc2ncccn2)nc(Nc2ccccc2)n1 | - | -
O=C(CSc1nnc(NC(=O)c2cccs2)s1)NCc1ccccc1Cl | - | -
O=C(C1CC1)N1CCCC(c2ccnc(Nc3cccc(F)c3)n2)C1 (centres undefined) | - | -
CC(C)CNS(=O)(=O)C1CON(C)C1c1cccc(Cl)c1Cl (centres undefined) | - | -
O=C(NC=Nc1cc([N+](=O)[O-])c(-c2ccncc2)n1-c1ccccc1)c1cccc(O)c1 | - | 64
Cn1cc2c(c1-c1ccccc1)c(=O)n(C)c(=O)n2C | - | -
CCN(CC)CCC(=O)c1ccc2c(c1)OCO2 | - | -
CC1(C)c2ccccc2N2CCC(=O)NC21C=Cc1cccs1 (centres undefined) | - | .
CC(CCc1ccccc1)NC(=O)CC1CCN(C(=O)C2CCCCC2)CC1 (centres undefined) | - | 56.5
O=c1c2ccc(F)cc2ncn1C1CCN(S(=O)(=O)Cc2ccccc2)CC1 | - | -
COc1ccc(N(CC(=O)NCc2ccncc2)S(C)(=O)=O)cc1 | - | -
Cc1ccc(N2CC(C(=O)Nc3ccccc3Cl)CC2=O)cc1C (centres undefined) | - | -
COc1ccc(/C=C/C(=O)n2cc(C)nc2C)cc1OC | - | -
CC(=O)N1CCC(c2nc(-c3ccc(Oc4ccc(F)cc4)cc3)no2)CC1 | - | -
SMILES | Pf apPOL inh | mHTT CaM bind
O=C1CN(c2ccc(Cl)cc2)C(=O)CN1N=Cc1cccnc1 | - | .
O=C1CN(C(=O)CCC2CCCC2)C(c2ccc(F)cc2)c2cc(F)ccc2N1 (centres undefined) | - | -
COCCN1C(=O)c2ccccc2C(C(=O)O)C1c1cn(C)c2ccccc12 (centres undefined) | - | -
Cc1cc(NC(=O)CSc2nc3ccccc3s2)no1 | - | -
Cc1ccc(C(=O)N2CCC(n3c(-c4ccco4)nc4cccnc43)C2)cc1C (centres undefined) | - | 72.0
Cn1nc(-c2nc(C3CC3)no2)c2c1CCN(C(=O)Nc1ccccc1)C2 | - | -
CCC(=O)N1CCN(Cc2noc(-c3ccc(Cl)cc3)n2)CC1 | - | -
CCOc1ccccc1C(=O)N1CCc2cc(OC)c(OC)cc2C1COc1ccccc1OC (centres undefined) | - | 55
COCCC1CCN(C(=O)c2ccc(OC)cc2C)CC1 | - | -
O=C(O)C1C(C(=O)NCC23CC4CC(CC(C4)C2)C3)C2C=CC1C21CC1 (centres undefined) | - | -
COc1cccc(CC(=O)Nc2cccn3cnnc23)c1 | - | -
CCCNC(=O)c1nc(C)n(C2CCN(C)CC2)c1C | - | -
COc1cc(/C=C2\C(=O)Nc3ccc(Br)cc32)cc(Br)c1OC | - | 59
COc1cccc(CNC(=O)c2cc3cn(C4CC4)cc3s2)c1 | - | 57.4
OCCn1c(-c2ccc(Cl)cc2)csc1=Nc1ccccc1 | - | 69.0
COc1ccc(C(=O)NC(c2ccccc2)c2ccccc2)cc1OC | - | -
Cc1ccc2[nH]cc(CCN3CC(C(=O)Nc4ccc(F)c(Cl)c4)CC3=O)c2c1 (centres undefined) | - | 54
N#CC1=C(N)OC(c2ccccc2)=C(n2cnc([N+](=O)[O-])n2)C1c1ccccc1 (centres undefined) | - | 75
O=C(NCc1ccc(F)cc1)c1c[nH]c2ccc(S(=O)(=O)N3CCOCC3)cc2c1=O | - | -
CCOc1ccc2ccccc2c1C(=O)NCC(O)Cc1ccccc1 (centres undefined) | - | -
CN(C)c1ccc(N=C2C=CC(=O)C=C2)cc1 | . | 95
COc1ccc2nc(-c3ccc(OC)c(NC(=O)CC4CCCC4)c3)cn2n1 | - | -

Source: PubChem BioAssay (University of Kansas High Throughput Screening Laboratory)
